From PubChem BioAssay (NCI)
Values joined by “and” are separate entries in the source; they are usually repeats but may differ in a detail not shown here. Identical values can stand only once. This is part of a sample that, as a whole, favours compounds with a hit. Of some 79,000 tested, about 15% had one in any assay. A number with no mark means an inactive call. Active and inactive are the calls of the source. Cut-off read from the data, not from the text of the source: active = growth inhibition above about 70%; inactive = the rest.

Experiment: NCI Yeast Anticancer Drug Screen. Data for the mlh1 rad18 strain (AID 175)
Conditions: S. cerevisiae mlh1 rad18 strain growth inhibition; at 50.0 µM (retest, dose inferred, filed as 5.0); hits give high values
Summary of the method: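 Genetically defined yeast (DNA repair-deficient) exposed to compounds; growth inhibition determined relative to vehicle.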
`FC(F)(F)c1nc2ccc(SSc3ccc4nc(C(F)(F)F)[nH]c4c3)cc2[nH]1` showed a growth inhibition of -6%.
In the case of `O=[N+]([O-])c1csc([N+](=O)[O-])c1`, the growth inhibition is reported as 99% (active).
With `CCc1cc2c(cc1-c1csc(C/C(N)=N/O)n1)C(C)(C)CCC2(C)C` the growth inhibition was 94% (active).
With `CCCCCCCC[N+](CCCC)(CCCC)CCCC` (tested in a mixture with another compound) the growth inhibition was 99% (active).
For `CCC[CH2][Sn]([CH2]CCC)([S]C#N)[S]C#N`, the growth inhibition was 97% (active).

Same assay, conditions: S. cerevisiae mlh1 rad18 strain growth inhibition; at 50.0 µM; hits give high values
`c1ccc(NC2=NCCN2)nc1` showed a growth inhibition of 15.2%.
For `C[CH2][Sn]([CH2]C)([CH2]C)[O]C(=O)CO`, the growth inhibition was 84.9% (active).
For `CC12CCC(O)CC1CCC1C2CCC2(C)C1CC1CC(=O)OC12` (centres undefined), the growth inhibition was 97.2% (active).
In the case of `Nc1ccc(N=Nc2ccccc2)cc1`, the growth inhibition is reported as 82.5% (active).
With `C[n+]1c(/C=C/c2ccc(O)c3ncccc23)[se]c2ccccc21` the growth inhibition was 93.4% (active).
With `COC(=O)C1=C(C)N2CCSC2(C)C(C(=O)OC)C1c1cccc(Cl)c1` (centres undefined) the growth inhibition was 73.2% (active).
With `O=[N+]([O-])/C=C/c1ccccc1` the growth inhibition was 98.1% (active).
With `CC12CCC(O)CC1CCC1C2CCC2(C)C(C(=O)CC(O)C(F)(F)F)CCC12` (centres undefined) the growth inhibition was 85.7% (active).
In the case of `CC(C)NCC(O)c1ccc(O)c(O)c1.[Pt].c1ccc([PH+](c2ccccc2)c2ccccc2)cc1.c1ccc([PH+](c2ccccc2)c2ccccc2)cc1`, the growth inhibition is reported as 98.8% (active).
Work on `CCOC(=O)/C(=C\c1ccc(C(=O)OC)cc1)[Se]c1ccccc1` yielded a growth inhibition of 58.8%.
With `CC/C(=C/c1ccc2c(c1)OCO2)[N+](=O)[O-]` the growth inhibition was 99.4% (active).
With `CCOC(=O)C1=C(C)NC(=O)NC1c1ccc(N(CCCl)CCCl)cc1Cl` (centres undefined) the growth inhibition was 78.5% (active).
For `S=C(S)N1CCOCC1`, the growth inhibition was 19.5%.
For `CCOC(=O)c1ccccc1N`, the growth inhibition was -17.9%.
For `C[n+]1c(/C=C/c2ccc(O)c(O)c2)[se]c2ccccc21`, the growth inhibition was 77% (active).
In the case of `CS(=O)(=O)[O-].CS(=O)(=O)[O-].NC1CCCCC1N.[Pt+4]` (centres undefined), the growth inhibition is reported as 88.3% (active).
In the case of `COc1ccc2c(c1O)-c1cccc3c1[C@@H](C2)N(CCCl)CC3`, the growth inhibition is reported as 86.6% (active).
With `COC(=O)CC1(C(=O)O)CC2(Cl)C(Cl)=C(Cl)C1(Cl)C2(Cl)Cl` (centres undefined) the growth inhibition was 61.4%.
With `CCCCN(C)CC(C(C)=O)C(c1ccccc1)c1c(O)c2ccccc2oc1=O` (centres undefined) the growth inhibition was 85.8% (active).
For `O=[n+]1c2ccccc2n([O-])c2ccccc21.[Cl][Ni][Cl]`, the growth inhibition was 91.9% (active).
In the case of `COc1ccc(C(Cc2ccc(Cl)c(Cl)c2)NCCO)cc1` (centres undefined), the growth inhibition is reported as 86.2% (active).
In the case of `O=C(N/N=C/c1cc(Cl)cc(Cl)c1[O-])c1ccccc1O.O=C(N/N=C/c1cc(Cl)cc(Cl)c1[O-])c1ccccc1O.[Zn+2]`, the growth inhibition is reported as 95.1% (active).
For `Oc1ccc(Cl)cc1Sc1cc(Cl)ccc1O`, the growth inhibition was 99.3% (active) and 99.5% (active) and 99.4% (active).
With `O=S(=O)([O-])[O-].[OH3+].[OH3+].[OH3+].[Ru+2].c1ccccc1` the growth inhibition was 87.5% (active).
In the case of `CCCCCC(Cn1ccnc1)c1ccc(Cl)cc1Cl` (centres undefined), the growth inhibition is reported as 99.6% (active).
With `CC1=C(CO)C(=O)OC(C(C)C2CCC3C4CC5OC56C(O)C(N5CC5)=CC(=O)C6(C)C4CCC23C)C1` (centres undefined) the growth inhibition was 69.8%.
For `CCCC[CH2][Sn]([CH2]CCCC)[CH2]CCCC.CCCC[CH2][Sn]([CH2]CCCC)[CH2]CCCC`, the growth inhibition was 99.1% (active).
In the case of `CCC[CH2][Sn]1([CH2]CCC)[O]C(=O)C(C(C)C)N=Cc2ccccc2[O]1` (centres undefined), the growth inhibition is reported as 88.5% (active).
For `Oc1c(Cl)cc(-c2cc(Cl)c(O)c(Cl)c2)cc1Cl`, the growth inhibition was 84.9% (active).
With `CC(=O)Nc1ccc(/C=N/N=C(/N)N[N+](=O)[O-])cc1` the growth inhibition was 81.3% (active).
For `CC(Br)c1ccccc1` (centres undefined), the growth inhibition was 79.6% (active).
`C[Si]1(C)CCCCC2(C1)C(=O)NC(=O)NC2=O` showed a growth inhibition of 8.5%.
In the case of `CCCCCCCCCCCCCCCc1cccc(O)c1O`, the growth inhibition is reported as 82.7% (active).
For `CC1(C)OC2OC3C(CN(CCCl)Cc4ccccc4)OC(c4ccccc4)OC3C2O1` (centres undefined), the growth inhibition was 14.2%.
With `FC(F)(F)c1nc2ccc(SSc3ccc4nc(C(F)(F)F)[nH]c4c3)cc2[nH]1` the growth inhibition was 97.2% (active).
For `O=[N+]([O-])c1csc([N+](=O)[O-])c1`, the growth inhibition was 99.3% (active).
In the case of `CCc1cc2c(cc1-c1csc(C/C(N)=N/O)n1)C(C)(C)CCC2(C)C`, the growth inhibition is reported as 90.3% (active).
With `CCCCCCCC[N+](CCCC)(CCCC)CCCC` (tested in a mixture with another compound) the growth inhibition was 99.3% (active).
With `CCC[CH2][Sn]([CH2]CCC)([S]C#N)[S]C#N` the growth inhibition was 88% (active).
